Screening results from PubChem BioAssay.
Mtb UGM inh = blocks M. tuberculosis UGM enzyme. purified UGM, fluorescence polarization probe displacement. inhibition, % at 10 µM. 0.06% of 320,000 active; in the data active means inhibition above about 10%, passing the limit was not always enough
Target sequence (P9WIQ1 whole entry, looked up): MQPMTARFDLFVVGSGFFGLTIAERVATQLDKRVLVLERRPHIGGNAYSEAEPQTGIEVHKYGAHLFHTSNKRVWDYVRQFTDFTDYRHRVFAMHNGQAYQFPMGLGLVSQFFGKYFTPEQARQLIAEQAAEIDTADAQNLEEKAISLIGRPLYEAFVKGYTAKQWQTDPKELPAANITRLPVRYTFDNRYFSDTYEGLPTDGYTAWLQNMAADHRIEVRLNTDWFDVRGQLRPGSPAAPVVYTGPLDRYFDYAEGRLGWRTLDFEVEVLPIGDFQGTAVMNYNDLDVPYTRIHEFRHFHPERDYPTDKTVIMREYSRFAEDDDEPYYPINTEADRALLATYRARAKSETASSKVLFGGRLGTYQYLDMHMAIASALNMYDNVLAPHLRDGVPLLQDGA
GDH-TPI counter-1 = inhibits GDH-TPI coupling enzymes, artifact for Mtb FBA screen. 1.2% of 360,000 active. inhibition, % at 4.8 µM. GDH-TPI coupled enzyme counterscreen, NADH absorbance; in the data active means inhibition above about 30%;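 further: 0% = DMSO wells and 100% = wells lacking the enzyme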
Mtb hypoxia inh = Mtb hypoxia fluorescent reporter inhibition; M. tuberculosis hypoxia-regulated fluorescent reporter, fluorescence; fluorescence inhibition, % (concentration not given with the values); 0.1% of 300,000 active; AID 1159583; in the data active means fluorescence inhibition mostly above about 23%, no sharp cut-off; inactive means mostly below about 17%
FBA Mtb inh = inhibits M. tuberculosis FBA enzyme; P9WQA3; purified M. tuberculosis FBA, fluorescence read-out; inhibition, % at 1 µM; 2.3% of 360,000 active; AID 588726;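 further: 0% = vehicle and 100% = reference inhibitor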
Rv3671c inh = Rv3671c (M. tuberculosis) protease inhibition; P9WHR9; inhibition, % at 5.96 µM; 0.048% of 320,000 active; AID 2606; in the data active means inhibition above about 38%;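 further: extracellular domain of Rv3671c used as enzyme; 0% = enzyme with DMSO and 100% = no enzyme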
FadD28 FP inh = inhibitors of Mycobacterium tuberculosis FadD28 bisubstrate binding. inhibition, % at 12.5 µM. FadD28 bisubstrate probe binding, fluorescence polarization. 0.22% of 360,000 active; in the data active means inhibition above about 8.5%, passing the limit was not always enough
Mtb FBA inh conf = confirmation of M. tuberculosis fructose-bisphosphate aldolase inhibitors. shares compounds with FBA Mtb inh. purified M. tuberculosis FBA, fluorescence read-out. inhibition, % at 1 µM. 78% of 5,600 active. AID 651616;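 further: 0% = vehicle wells and 100% = reference inhibitor wells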
GDH-TPI counter-2 = GDH-TPI inhibition counter-screen for FBA inhibitors | shares compounds with FBA Mtb inh | GDH-TPI coupled enzyme counterscreen, fluorescence | inhibition, % at 1 µM | 81% of 5,600 active; in the data active means inhibition above about 10%
Active calls of the source: *; nt = no result shown; + = active, no number; ! = not active in a repeat. Hits are enriched below; roughly 3.5% of the tested compounds scored in any of these assays. Unless noted, no stated cut-off is given here; in the data, active means inhibition above about 27%; inactive means the rest.

SMILES	Mtb UGM inh	GDH-TPI counter-1	Mtb hypoxia inh	FBA Mtb inh	Rv3671c inh	FadD28 FP inh	Mtb FBA inh conf	GDH-TPI counter-2
O=C1CCC(O)CCN1CCC(Sc1ccc(Br)cc1)c1ccccc1 (centres undefined)	nt	nt	2	nt	nt	nt	nt	nt
COc1ccc(-c2ccc3ccccc3n2)cc1	1	26	4	83*	-1	0	180*	139*
COc1ccc(-c2cc(C(F)F)n3ncc(C(=O)N4CCc5ccccc5C4)c3n2)cc1	-3	8	0	30*	-11	-5	83*	76*
CCN(CC)c1ccc(N=Cc2c(O)n(-c3ccccc3C)c(=O)[nH]c2=O)cc1	2	31	-4	-3	-13	0	nt	nt
Cc1c(C)n2c(SCC(=O)NC3CCCCC3)nnc2[nH]c1=O	2	4	1	32*	-5	-2	-3	-4
Cc1coc2c1c(C)cc1oc(=O)c(CC(=O)N[C@@H](C)C(=O)O)c(C)c12	-3	-6	-8	38*	nt	-6	+	+
c1ccc(N2N=C(c3cccs3)CC2c2ccco2)cc1 (centres undefined)	0	20	nt	78*	6	1	14	10*
COc1cc2oc(=O)ccc2cc1[C@@H](O)[C@@H]1OC(C)(C)OC1(C)C	3	13	12	29*	0	-2	79*	40*
COc1ccc(/C=C/c2ccc3cccc(O)c3n2)cc1Br	-1	23	9	-1	3	0	nt	nt
Nc1ccccc1NC(=O)c1ccccc1N	-1	7	5	61*	1	-3	101*	87*
CCN1CCSc2ccc(C(=O)NCc3ccccc3Br)cc21	1	15	4	59*	6	2	1	-2
CC(Cl)=CCn1c(N2CCCC2)nc2c1c(=O)[nH]c(=O)n2C	nt	nt	7	nt	nt	nt	nt	nt
Cc1ccc(C=NNC(=O)c2cccc(S(=O)(=O)Nc3ccccc3Cl)c2)o1	nt	nt	12	nt	nt	nt	nt	nt
CCN1CCN(c2cc3c(nn2)Oc2ccccc2N3C)CC1	-2	8	9	73*	-4	0	5	-5
COc1ccc(-c2cc(C(=O)OCC(=O)Nc3cc(C)on3)c3ccccc3n2)cc1OC	-1	0	0	-1	-9	0	nt	nt
CN(Cc1cnc2nc(N)nc(N)c2n1)c1ccc(C(=O)N[C@@H](CCC(=O)O)C(=O)O)cc1	0	15	nt	108*!	3	-10	119*	108*
O=C(C=Cc1ccco1)N1CCCC(c2ccccc2)C1 (centres undefined)	nt	nt	3	nt	nt	nt	nt	nt
COc1ccc(-c2nn(-c3ccccc3)cc2C(=O)NN=Cc2ccc([N+](=O)[O-])o2)cc1	nt	nt	-4	nt	nt	nt	nt	nt
Cn1ccc2c(-c3ccc(C(F)(F)F)cc3)cc3c(c21)C1CCC3C1 (centres undefined)	nt	nt	nt	35*	nt	0	56*	47*
O=C(NCCN1CCOCC1)c1ccc2ccccc2n1	-3	6	2	0	5	3	nt	nt
NC(Cc1ccc([N+](=O)[O-])cc1)=NOC(=O)COc1ccccc1Cl	nt	nt	2	nt	nt	nt	nt	nt
O=c1c2c(nc3cc(-c4ccccc4)[nH]n13)CCC2	-3	6	nt	44*	1	-1	111*	98*
C/C=C(\C)C(=O)OC(C)(C)[C@H]1Cc2cc3ccc(=O)oc3cc2O1	1	6	-7	94*	0	-1	+	+
CCN(CC)CCNC(=O)C(=NO)c1ccccn1	nt	nt	-17	nt	nt	nt	nt	nt
CCn1c(C)nc2cc(C(=O)NN=C(C)c3ccccc3O)ccc21	nt	nt	-3	nt	nt	nt	nt	nt
SMILES	Mtb UGM inh	GDH-TPI counter-1	Mtb hypoxia inh	FBA Mtb inh	Rv3671c inh	FadD28 FP inh	Mtb FBA inh conf	GDH-TPI counter-2
Cc1ccc(Cc2cnc(NC(=O)C3=NCCN3)s2)cc1	-1	nt	0	nt	-7	nt	nt	nt
O=C1OC(c2ccc([N+](=O)[O-])cc2)=N/C1=C/N1CC2CC(C1)c1cccc(=O)n1C2 (centres undefined)	-1	21	-1	0	-2	-2	nt	nt
Cc1cc2oc(=O)cc(CN(C)Cc3ccccc3F)c2cc1Cl	3	17	-5	1	-4	-1	nt	nt
Cn1c(=O)c2nc(Cl)c(-c3ccccc3)nc2n(C)c1=O	0	8	8	33*	-9	-2	152*	105*
COc1ccc(-c2cc(=O)c3c(O)c(OC)c(OC)c(OC)c3o2)cc1	nt	11	nt	-1	nt	-4	nt	nt
N#Cc1c(-c2ccccc2)c(C#N)c2nc3ccccc3n2c1N	1	13	-10	83*	-7	-2	91*	67*
CC(C)CC1NC(=O)C(C(C)C)NC(=O)c2cc([N+](=O)[O-])cc(I)c2NCCC(C(N)=O)NC1=O (centres undefined)	nt	nt	-3	nt	nt	nt	nt	nt
C=CCOC(=O)COc1ccc2c(C)c(C)c(=O)oc2c1	0	23	-2	68*	1	-1	25	28*
Cc1oc(/N=C/c2ccc(O)cc2O)c(C#N)c1C	1	18	nt	71*	0	-1	+	+
COc1cc(C=NNC(=O)c2ccc([N+](=O)[O-])cc2Cl)cc(Br)c1O	nt	nt	0	nt	nt	nt	nt	nt
COc1ccc(-c2c3c(=O)n(C)c(=O)n(C)c3cn2-c2ccc(O)cc2)cc1	0	5	16	45*	-2	2	+	189*
CC1(C)Oc2ccc3ccc(=O)oc3c2C[C@H]1O[C@@H]1O[C@H](CO)[C@@H](O)[C@H](O)[C@H]1O	4	11	nt	55*	6	-1	22	12*
Cn1c(=O)c2cc(NC(=S)NC3CC3)ccc2n1C/C=C/c1ccccc1	nt	7	nt	34*	nt	1	70*	54*
CC(=NNC=O)c1ccncc1	nt	nt	12	nt	nt	nt	nt	nt
O=C(NCc1ccncc1)/C(=C\c1ccc(F)cc1)NC(=O)c1ccccc1	-4	1	2	45*	3	-4	185*	151*
N=C1C(c2nc3ccccc3[nH]2)=C(O)CN1c1ccc(F)cc1	-3	0	6	3	-4	0	nt	nt
CCCCn1c(NC(=O)c2ccc(Br)o2)c(S(=O)(=O)c2ccccc2)c2nc3ccccc3nc21	1	21	-2	59*	-26	2	6	-4
COc1cc(C(=O)NN=Cc2ccsc2C)cc(OC)c1OC	nt	nt	8	nt	nt	nt	nt	nt
Cc1nn2cc(-c3ccccc3)nc2[nH]c1=O	1	21	5	37*	-4	1	79*	81*
COc1ccc(OC)c(C=NNC(=O)c2cc3c(OC)cc(OC)cc3[nH]2)c1	nt	nt	15	nt	nt	nt	nt	nt
Nc1c(C(=O)NCc2ccco2)c2nc3ccccc3nc2n1Cc1ccc(F)cc1	0	24	nt	58*	-63	-6	38*	37*
O=C(O)C(Oc1ccc2c3c(c(=O)oc2c1)CCC3)c1ccccc1 (centres undefined)	2	22	12	69*	-1	-5	3	-5
CCOC(=O)CNC(=O)CSc1nnc(-c2ccccc2)n1Cc1ccco1	0	-6	nt	98*	6	-3	50*	39*
CC(Oc1ccc2c3c(c(=O)oc2c1)CCCC3)C(=O)NCc1ccncc1 (centres undefined)	7	-6	15	51*	2	-4	7	-3
